In ChEMBL document CHEMBL1201862, “PubChem BioAssay data set” (2004):
Among all 400,000 compounds or so, about 2,100 (0.53%) were called active. Roughly 14% stayed inconclusive and do not appear here. No rule for the calls is given here. The entries come from a sample that favours actives as a whole.

Molecular target: Ataxin-2 (Homo sapiens) (UniProt Q99700)
Assay: qHTS for Inhibitors of ATXN expression.
Format: functional

Chain of Ataxin-2 (Homo sapiens) (Q99700 whole entry): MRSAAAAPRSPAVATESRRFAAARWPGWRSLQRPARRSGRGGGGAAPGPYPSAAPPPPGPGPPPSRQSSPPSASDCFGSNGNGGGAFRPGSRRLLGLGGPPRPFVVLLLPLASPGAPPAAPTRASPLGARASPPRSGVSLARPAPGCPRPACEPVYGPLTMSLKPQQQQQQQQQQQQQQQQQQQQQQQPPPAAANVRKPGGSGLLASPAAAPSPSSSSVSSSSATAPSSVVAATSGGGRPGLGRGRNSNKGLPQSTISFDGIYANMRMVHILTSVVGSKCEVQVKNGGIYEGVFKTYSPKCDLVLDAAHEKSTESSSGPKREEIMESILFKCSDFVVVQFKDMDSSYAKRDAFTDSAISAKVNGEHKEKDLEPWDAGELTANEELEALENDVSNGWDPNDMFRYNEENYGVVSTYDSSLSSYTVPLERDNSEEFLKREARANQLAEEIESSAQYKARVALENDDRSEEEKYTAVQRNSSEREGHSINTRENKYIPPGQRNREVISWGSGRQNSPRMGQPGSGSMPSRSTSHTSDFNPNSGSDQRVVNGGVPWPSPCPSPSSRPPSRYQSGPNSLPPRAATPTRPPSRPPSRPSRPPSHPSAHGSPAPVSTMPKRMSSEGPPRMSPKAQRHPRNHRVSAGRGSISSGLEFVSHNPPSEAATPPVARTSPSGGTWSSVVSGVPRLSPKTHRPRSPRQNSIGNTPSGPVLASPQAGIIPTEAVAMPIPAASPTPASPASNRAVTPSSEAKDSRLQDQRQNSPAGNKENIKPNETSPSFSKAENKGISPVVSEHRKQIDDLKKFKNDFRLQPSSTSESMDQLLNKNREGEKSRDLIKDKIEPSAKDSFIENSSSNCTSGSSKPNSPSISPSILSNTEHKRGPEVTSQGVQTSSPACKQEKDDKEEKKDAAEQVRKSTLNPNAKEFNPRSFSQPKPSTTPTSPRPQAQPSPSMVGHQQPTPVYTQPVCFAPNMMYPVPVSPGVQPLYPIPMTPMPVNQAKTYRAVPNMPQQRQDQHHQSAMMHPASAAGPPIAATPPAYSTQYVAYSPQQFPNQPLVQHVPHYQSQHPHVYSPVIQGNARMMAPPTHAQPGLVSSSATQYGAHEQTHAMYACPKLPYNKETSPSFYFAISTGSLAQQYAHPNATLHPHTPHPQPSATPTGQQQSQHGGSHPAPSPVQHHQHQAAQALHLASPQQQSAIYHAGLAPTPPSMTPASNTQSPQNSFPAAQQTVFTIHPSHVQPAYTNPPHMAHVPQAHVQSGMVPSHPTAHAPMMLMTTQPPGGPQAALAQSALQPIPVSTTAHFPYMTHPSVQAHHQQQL

| SMILES | Potency |
| --- | --- |
| CCN(CC)S(=O)(=O)c1ccc(N2CCCC2)c(NC(=O)Cc2cc(OC)c(OC)c(OC)c2)c1 | inactive |
| COc1cccc(CN2C(=O)c3cccc(N)c3C2=O)c1 | inactive |
| CCOC(CN=c1nc(N(C)C)ss1)OCC | 29.9 µM (active) |
| CC(=O)/N=c1\c(C#N)cc2c(=O)n3cccc(C)c3nc2n1CCCOC(C)C | inactive |
| COc1cccc(C(=O)Nc2nnc(-c3ccc(Cl)cc3)o2)c1 | 35.5 µM (active) |
| CCOC(=O)c1c(CSC(=N)N)n(C)c2cc(Br)c(OC(C)=O)cc12 | 35.5 µM (active) |
| Cc1[nH]c2ccccc2c1C1=CC(=O)C=CC1=O | 39.8 µM (active) |
| Cc1ccc(NC2=C(Cl)C(=O)c3ccccc3C2=O)cc1 | 28.2 µM (active) |
| O=C(Nc1nc2c(s1)CN(Cc1ccccc1)CC2)C1CCCC1 | inactive |
| COc1ccccc1Nc1c2ccccc2nc2ccccc12 | inactive |
| Cc1cccn2c(=O)c3cc(C(=O)NCc4ccccc4)c(=N)n(CCCN4CCOCC4)c3nc12 | inactive |
| COc1cccc(-c2ccc3c(N)c(C(=O)NC4CC4)sc3n2)c1 | inactive |
| Cc1cc(Br)ccc1SCC(=O)OC/C(O)=C(\C#N)c1nc2ccccc2[nH]1 | 11.2 µM (active) |
| CCN(CC)Cc1cc(O)c(CN(CC)CC)cc1O | inactive |
| COc1ccc(CCNC(=O)CSc2cn(CCNC(=O)c3cccc(C(F)(F)F)c3)c3ccccc23)cc1OC | 22.4 µM (active) |
| CCN(CC)CCCNC(=O)c1cn(-c2cccc(OC)c2)c(=O)c2ccccc12 | inactive |
| N=c1c(C(=O)NC2CCCC2)cc2c(=O)n3ccccc3nc2n1CCCN1CCOCC1 | inactive |
| Cn1nnnc1SCc1cccc2ccccc12 | inactive |
| C=CCN1C=C/C(=C\C=C(C#N)C#N)c2ccccc21 | 6.7 µM (active) |
| COc1ccc(-c2c(C)c3ccc(O)c(CN4CCN(CCO)CC4)c3oc2=O)cc1OC | inactive |
| O=C(O)C1Sc2nc(O)sc2C2c3ccc(O)cc3OC(=O)C12 (configuration not stated) | inactive |
| N#CC12COC3(CCCCC3C1(C#N)C#N)OC2=N (configuration not stated) | inactive |
| CCOC(=O)c1cc2c(=O)n3ccccc3nc2n(C)/c1=N\C(=O)c1c(-c2c(F)cccc2Cl)noc1C | inactive |

| SMILES | Potency |
| --- | --- |
| Cc1cc(C(=O)N/N=C/c2cc(Br)ccc2OC(=O)c2ccccc2Cl)[nH]n1 | inactive |
| OC(c1cccc(Cl)c1)c1nc(-c2ccc(Oc3ccccc3)cc2)c[nH]1 (configuration not stated) | 39.8 µM (active) |
| CCCc1cc(C(=O)Nc2cc(C)on2)no1 | inactive |
| CSC1=NN(c2ccccc2)CN(c2ccccc2)N1C | inactive |
| COc1cc2ccccc2cc1C(=O)Nc1ccc(O)cc1 | inactive |
| C=C1CC2(CC(c3ccccc3)OC(c3ccccc3)C2)OC1=O (configuration not stated) | 39.8 µM (active) |
| N#Cc1ccc(/C=C/C(=O)c2cccnc2)cc1 | 25.1 µM (active) |
| CC(=O)c1ccccc1NCC(=O)Nc1ccc(C)cc1 | inactive |
| N=c1c(S(=O)(=O)c2ccc(Br)cc2)cc2c(=O)n3ccccc3nc2n1Cc1ccco1 | inactive |
| Cc1cc2nc3c(=O)n(Cc4ccccc4)c(=O)[nH]c3nc2cc1N | inactive |
| COc1ccc(C(=O)Nc2ccc(OCC(=O)N3CCOCC3)cc2)c(OC)c1OC | inactive |
| CC1=C(C(=O)N2CCCCCC2)CC(CC(=O)NCCCCc2ccccc2)C(=O)N1CCC1=CCCCC1 (configuration not stated) | 17.8 µM (active) |
| COCCCNc1nc2c(-c3cccc(C)c3)nnn2c2ccccc12 | inactive |
| Cc1nc(NN)c2c3c(sc2n1)COC(C)(C)C3 | inactive |
| N#Cc1c(C(F)(F)F)cc(-c2ccco2)nc1SCc1ccncc1 | inactive |
| N=c1c(C(=O)NCC2CCCO2)cc2c(=O)n3ccccc3nc2n1Cc1ccc(Cl)cc1 (configuration not stated) | inactive |
| Cc1cccc(C)c1OCC(O)CN1CCC(CN2C(=O)c3cccc4cccc(c34)C2=O)CC1 (configuration not stated) | 25.1 µM (active) |
| COc1cccc(CN=C(S)Nc2cc(C)ccc2C)c1 | inactive |
| Cc1nc2nc(SCc3ccccc3)nn2c(O)c1CCC(C)C | inactive |
| CCC(C)[C@H](N)C(=O)NC[C@H]1CC[C@H](C(=O)N[C@@H](Cc2ccccc2)C(=O)O)CC1 (some centres not stated) | inactive |
| COCC(=O)Nc1nc2n(n1)C(c1ccccc1)CC(c1ccc(OC)cc1)N2 (configuration not stated) | inactive |
| CC(C)OCCCNC(=O)NC(=O)c1ccc(Cl)cc1 | inactive |
| Cc1ccc(-n2c(N)c(C(=O)Nc3c(C)n(C)n(-c4ccccc4)c3=O)c3nc4ccccc4nc32)cc1 | 21.2 µM (active) |

| SMILES | Potency |
| --- | --- |
| CC1C/C(=C/c2ccccn2)C(=O)/C(=C/c2ccccn2)C1 (configuration not stated) | 11.9 µM (active) |
| CC1=CC(C)(C)Nc2ccc(OC(=O)CCN3C(=O)c4ccccc4C3=O)cc21 | 25.1 µM (active) |
| O=C1Nc2c(Br)cc(Br)c3cccc1c23 | inactive |
| Cc1ccc(Cl)cc1N1CCN(C(=O)Cc2csc(Nc3nc(S)nc4ccccc34)n2)CC1 | inactive |
| CCC(C)NC(=O)c1sc2nc(C)c(C(=O)Nc3ccc(C)cc3C)c(-c3ccccc3Cl)c2c1N (configuration not stated) | inactive |
| Nc1cccn2c(-c3ccc(Cl)cc3)cnc12 | inactive |
| CC(=O)/C(=N\Nc1ccccc1)Oc1ccc(Br)cc1 | inactive |
| O=C(N/N=C/c1sc(=O)n(Cc2ccc(Br)cc2)c1Cl)c1ccco1 | 20 µM (active) |
| COc1ccc2oc(=O)c(C(=O)N3CCN(C(=O)c4ccco4)CC3)cc2c1 | inactive |
| CCN1CCN(C(CC(C)C)c2nnnn2CS(=O)(=O)c2ccc(C)cc2)CC1 (configuration not stated) | inactive |
| CN1CCN(c2ccc(Cl)cc2NC(=O)/C=C/c2ccc(F)cc2)CC1 | inactive |
| CSC1=N/C(=C/c2cccnc2)C(=O)N1Cc1ccccc1 | inactive |
| O=C(OCC(=O)N1CCCC1=O)C1CCN(S(=O)(=O)c2ccc(Cl)c(C(F)(F)F)c2)CC1 | inactive |
| COc1ccc(N2CCN(C(=O)COC(=O)CCc3ccccc3)CC2)cc1 | inactive |
| CC(C)NC(=O)COCc1cc(-c2ccc3c(c2)OCO3)on1 | inactive |
| Cc1csc(SCC(=O)NC(=O)NC(C)(C)C)n1 | inactive |
| C=CCNC(=O)CSc1nc2sc3c(c2c(=O)n1CCCOC)CCC3 | inactive |
| CCc1ccc(-c2cc(C(=O)NN3CCOCC3)c3ccccc3n2)s1 | inactive |
| COc1ccccc1N1C(=O)C2C(C(=O)c3ccccc3)=NN(c3ccccc3OC)C2C1=O (configuration not stated) | inactive |
| Cc1ccc(S(=O)(=O)Nc2cccc(N(C)S(C)(=O)=O)c2)cc1[N+](=O)[O-] | inactive |
| O=C(C1=NN(c2ccccc2)C2C(=O)N(c3cccc(Cl)c3)C(=O)C12)c1ccccc1 (configuration not stated) | inactive |
| O=S(=O)(NCc1csc(-c2cccs2)n1)c1cccc(C(F)(F)F)c1 | inactive |
| Cn1cnnc1SCC(=O)Nc1cccc(S(=O)(=O)N2CCOCC2)c1 | inactive |

| SMILES | Potency |
| --- | --- |
| COc1ccc(-c2[nH]c(-c3ccc4c(c3)OCO4)nc2-c2ccccc2)cc1 | 44.7 µM (active) |
| Cn1c(SCc2cc(O)nc(C(C)(C)C)n2)nnc1C(F)(F)F | inactive |
| O=C(COC(=O)c1c(F)cccc1F)NC(=O)NCc1ccccc1 | inactive |
| N=C1c2c(cc(O)n3c2nc2ccccc23)CN1CCN1CCOCC1 | inactive |
| Cc1ccc(C(=O)Nc2nc3n(n2)C(c2ccccc2)C=C(c2ccccc2)N3)cc1 (configuration not stated) | inactive |
| O=C(c1ccccc1)c1cccc(C(=O)c2ccccc2)c1 | inactive |
| CCOC(=O)C1(Cc2cccc(Cl)c2)CCCN(C(=O)CCSC)C1 (configuration not stated) | inactive |
| CC1=CC(=O)C=C/C1=C(/c1ccc(O)cc1C)c1ccccc1S(=O)(=O)O | inactive |
| CCC(=O)c1ccc(/C=C/c2nc3ccccc3n2C)o1 | inactive |
| CC1CN(CCOCCSc2ccc(Cl)cc2)CC(C)O1 (configuration not stated) | inactive |
| CN1C/C(=C/c2ccccc2[N+](=O)[O-])C(=O)/C(=C\c2ccccc2[N+](=O)[O-])C1 | 2.99 µM (active) |
| O=C(Cn1ncc(Cl)c(Cl)c1=O)N1CCOCC1 | 39.8 µM (active) |
| CCC(C)Nc1ccc(NC(C)CC)cc1 (configuration not stated) | 31.6 µM (active) |
| Cc1cc(Nc2cccc(O)c2)c2cccc(Br)c2n1 | 8.91 µM (active) |
| O=C(O)c1ccc(S(=O)(=O)N2CCN(c3ccccn3)CC2)cc1 | inactive |
| COc1cc(/C=C/c2nc(O)c3ccccc3n2)cc(Cl)c1O | inactive |
| COc1ccc(N2C(=O)c3cccc4c(N(C)CCO)ccc(c34)C2=O)cc1 | inactive |
| O=C(CN1C(=O)NC2(CCc3ccccc32)C1=O)Nc1ccc(Br)cc1F (configuration not stated) | inactive |
| CCc1ccc2oc(-c3ccc(OC)cc3)cc(=Nc3cccc(C(=O)O)c3)c2c1 | inactive |
| CCN1C(=O)c2ccc(C(=O)Nc3cccc(C(=O)O)c3)cc2C1=O | inactive |
| Cc1ccc(-c2ccc(CN3C(CC(C)C)C(=O)N(Cc4cn(CCC5OCCCO5)nn4)CCS3(=O)=O)cc2)cc1 (configuration not stated) | 20 µM (active) |
| COc1ccc(Cc2nnc(S)n2NC(=O)Nc2ccc(C)cc2)cc1 | inactive |
| CCOc1ccc(S(=O)(=O)[N-]c2nc3ccccc3nc2-[n+]2ccc(NC(=O)c3ccccc3C)cc2)cc1 | inactive |

| SMILES | Potency |
| --- | --- |
| O=C1c2ccccc2C(=O)c2c(NCCCN(CCO)CCO)cccc21 | 26.7 µM (active) |
| O=C1C(=C(I)I)c2ccccc2-c2ccccc21 | 26.7 µM (active) |
| CCCn1c(=N)c(C(=O)NCc2ccco2)cc2c(=O)n3cc(C)ccc3nc21 | inactive |
| Cc1c(/N=C2\C=CC(=O)c3ccccc32)c(=O)n(-c2ccccc2)n1C | inactive |
| O=C(NCc1csc(-c2cccs2)n1)c1cccc(Cl)c1 | inactive |
| Cn1c(-c2c(N)n(-c3ccccc3)c3nc4ccccc4nc23)nc2ccccc21 | inactive |
| CN(C)CCCN(C(=O)/C=C/c1cccs1)c1nc2ccc(F)cc2s1 | 39.8 µM (active) |
| CCOc1ccccc1/N=c1\oc2cc(O)ccc2cc1C(=O)NCC1CCCO1 (configuration not stated) | inactive |
| CCCOC(=O)c1c(NC(=O)c2nc3ncccn3n2)sc(C(N)=O)c1C | inactive |
| CCOc1ccc(NC(=O)COC(=O)CNC(=O)c2ccc(-c3ccccc3)cc2)cc1 | inactive |
| O=C(C#Cc1ccccc1)c1cccc([N+](=O)[O-])c1 | 17.8 µM (active) |
| O=C(N/N=C/c1sc(N2CCOCC2)nc1-c1ccccc1)c1ccc(O)cc1 | inactive |
| CCOc1cc(CNCCc2ccc(S(N)(=O)=O)cc2)cc(Cl)c1OCc1ccccc1 | 25.1 µM (active) |
| Cc1cc(C)cc(NC(=O)COC(=O)[C@@H](NC(=O)c2ccco2)C(C)C)c1 | inactive |
| CCO/C(O)=C(/Sc1nc(-c2ccccc2)cc(-c2ccccc2)c1C#N)C(C)=O | inactive |
| NC(=O)c1sc2nc(-c3ccccc3)ccc2c1N | inactive |
| Cc1ccc(S(=O)(=O)N2CCN(C(S)=NCc3ccc4c(c3)OCO4)CC2)cc1 | inactive |
| CC(=O)N1CCCc2cc(S(=O)(=O)N(C)CC(=O)Nc3ccccc3)ccc21 | inactive |
| Cc1nc(SCC(=O)Nc2nc3ccccc3s2)c(C#N)c(C)c1C | inactive |
| CCCc1nnc(NC(=O)c2nc(S(=O)(=O)Cc3cccc(C)c3)ncc2Cl)s1 | 35.5 µM (active) |
